Values joined by “and” are separate entries in the source; they are usually repeats but may differ in a detail not shown here. Identical values can stand only once. The campaign covered roughly 5,500 compounds. About 2,000 (36%) were called active. Not shown: some 18% with an inconclusive outcome. Cut-off read from the data, not from the text of the source: active = normalized growth mostly below about 0.91 (no sharp cut-off); inconclusive = no clear call, values can overlap the other calls; inactive = mostly above about 0.92. This is one part of the list.
Experiment: chemical genetic growth profiling, strain panel (AID 1159580);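 note: tested at 20 µM; growth read once vehicle control cultures reached saturation at 30 °C; 1 = growth at the plate median or of vehicle wells; lower values mean less growth of the strain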
Settings: S. cerevisiae deletion strains, growth OD

Measured: normalized growth

N#Cc1c(Cl)cccc1Cl
inactive: locus YAL013W, strain DEP1, active compounds read low 1.01 | locus YAL021C, strain ccr4, active compounds read low 1.01 | locus YAL026C, strain drs2, active compounds read low 0.988 | locus YAL030W, strain snc1, active compounds read low 0.979 | locus YBL061C, strain skt5, active compounds read low 0.979 | locus YBR009C, strain hhf1, active compounds read low 0.959 | locus YBR021W, strain FUR4, active compounds read low 1.02 | locus YBR023C, strain chs3, active compounds read low 0.981 | locus YBR171W, strain sec66, active compounds read low 0.982 | locus YBR229C, strain ROT2, active compounds read low 1.01 | locus YBR231C, strain swc5, active compounds read low 0.98 | locus YBR279W, strain paf1, active compounds read low 0.983 | locus YCL011C, strain gbp2, active compounds read low 0.954 | locus YCL016C, strain dcc1, active compounds read low 0.983 | locus YCL029C, strain bik1, active compounds read low 1.01 | locus YCL069W, strain vba3, active compounds read low 0.98 | locus YCR088W, strain abp1, active compounds read low 0.985 | locus YDL005C, strain med2, active compounds read low 0.977 | locus YDL035C, strain GPR1, active compounds read low 1.01 | locus YDL040C, strain nat1, active compounds read low 0.991 | locus YDL074C, strain BRE1, active compounds read low 1.03 | locus YDL101C, strain DUN1, active compounds read low 1.01 | locus YDL134C, strain PPH21, active compounds read low 1 | locus YDL185W, strain tfp1, active compounds read low 1.01 | locus YDL192W, strain arf1, active compounds read low 1.01 | locus YDR001C, strain nth1, active compounds read low 0.977 | locus YDR069C, strain doa4, active compounds read low 0.983 | locus YDR101C, strain arx1, active compounds read low 1.01 | locus YDR137W, strain rgp1, active compounds read low 1.01 | locus YDR150W, strain NUM1, active compounds read low 1.01 | locus YDR159W, strain sac3, active compounds read low 0.995 | locus YDR162C, strain NBP2, active compounds read low 1.01 | locus YDR195W, strain ref2 0.991 | locus YDR297W, strain sur2, active compounds read low 0.972 | locus YDR318W, strain mcm21, active compounds read low 1.01 | locus YDR334W, strain swr1, active compounds read low 0.952 | locus YDR335W, strain msn5, active compounds read low 0.977 | locus YDR388W, active compounds read low 1.01 | locus YDR392W, strain spt3, active compounds read low 1 | locus YDR502C, strain sam2, active compounds read low 1.01 | locus YEL003W, strain gim4, active compounds read low 0.969 | locus YEL037C, strain rad23, active compounds read low 0.981 | locus YEL061C, strain CIN8 (second series), active compounds read low 0.98 | locus YEL061C, strain CIN8, active compounds read low 1.01 | locus YER015W, strain faa2, active compounds read low 0.98 | locus YER016W, strain bim1, active compounds read low 0.979 | locus YER110C, active compounds read low 1 | locus YER111C, strain swi4, active compounds read low 0.965 | locus YER155C, strain BEM2 (second series), active compounds read low 0.975 | locus YER155C, strain BEM2, active compounds read low 1.01 | locus YER167W, strain BCK2, active compounds read low 1.01 | locus YFR010W, strain ubp6, active compounds read low 0.98 | locus YGL078C, strain dbp3, active compounds read low 1.01 | locus YGL086W, strain mad1, active compounds read low 1.01 | locus YGL167C, strain pmr1, active compounds read low 0.978 | locus YGL173C, strain kem1, active compounds read low 0.99 | locus YGL227W, strain vid30, active compounds read low 0.974 | locus YGL240W, strain doc1, active compounds read low 0.965 | locus YGL248W, strain PDE1, active compounds read low 1 | locus YGL253W, strain hxk2, active compounds read low 0.987 | locus YGR078C, strain PAC10, active compounds read low 1.01 | locus YGR135W, strain pre9, active compounds read low 1.01 | locus YGR229C, strain SMI1, active compounds read low 1.02 | locus YGR252W, strain gcn5, active compounds read low 1.09 | locus YHR013C, strain ard1, active compounds read low 1.02 | locus YHR027C, strain rpn1, active compounds read low 0.977 | locus YHR030C, strain SLT2, active compounds read low 1.02 and 0.941 | locus YHR079C, strain IRE1 (second series), active compounds read low 1.01 | locus YHR079C, strain IRE1, active compounds read low 0.965 | locus YHR094C, strain hxt1, active compounds read low 1.01 | locus YHR129C, strain ARP1, active compounds read low 1.01 | locus YHR142W, strain chs7, active compounds read low 0.976 | locus YHR200W, strain rpn10, active compounds read low 1.01 | locus YIL066C, strain RNR3, active compounds read low 1.04 | locus YIL073C, strain SPO22, active compounds read low 1.03 | locus YIL125W, strain kgd1, active compounds read low 1.01 | locus YIR030C, strain dcg1, active compounds read low 1.02 | locus YJL092W, strain hpr5, active compounds read low 0.976 | locus YJL095W, strain BCK1 (second series), active compounds read low 0.997 | locus YJL095W, strain BCK1, active compounds read low 0.999 and 0.941 | locus YJL115W, strain asf1, active compounds read low 0.959 | locus YJL129C, strain trk1, active compounds read low 0.976 | locus YJL134W, strain LCB3, active compounds read low 1.01 | locus YJL154C, strain vps35, active compounds read low 0.978 | locus YJL164C, strain tpk1, active compounds read low 0.996 | locus YJL166W, strain qcr8, active compounds read low 0.978 | locus YJL168C, strain set2, active compounds read low 1.01 | locus YJL187C, strain SWE1 (second series), active compounds read low 1.01 | locus YJL187C, strain SWE1, active compounds read low 0.988 | locus YJR043C, strain POL32, active compounds read low 1.02 | locus YJR066W, strain TOR1, active compounds read low 0.936

From PubChem BioAssay AID1159580 (chemical genetic matrix, 2015)
